Results on 39 compounds are retold here after PubChem BioAssay (NCATS).

Results filed as inconclusive are left out. Where a call stands in place of a potency, no number is given. Activity calls are given as the source filed them. Calls come from the whole dose curve; as a rule, active = well fitted inhibition curve with a large enough effect; inconclusive = small, poorly fitted or top-dose-only effect; inactive = no such curve, though single readings can be large or run the other way. *1 amine or outer side, *2 acyl side, *3 side chain or, on linkers, in order; H or OH if unused. Where a SMILES comes first, the peptide text is derived from it. Bridges are numbered along the chain shown (N, C = ends). [ ]: non-standard residue; d: D form. The star is where a group is joined. ξ: configuration not given here. ξhTyr(3S-OH,4S-OH,3'-OSO3H) = NC(C(=O)O)[C@H](O)[C@@H](O)c1ccc(O)c(OS(=O)(=O)O)c1; Orn(4R-OH,5R-OH) = O=C([C@H](C[C@@H](O)[C@@H](O)N[*:3])N[*:1])[*:2]; X2 = CCCCCOc1ccc(-c2cc(-c3ccc(C(=O)*)cc3)no2)cc1; X3 = C[C@H]1CN([*:1])C(C(=O)[*:2])[C@H]1O; ξGln(3R-OH) = NC(=O)C[C@@H](O)C(N)C(=O)O; ξPro(4R-OH) = O=C(O)C1C[C@@H](O)CN1; ξThr(3R) = C[C@@H](O)C(N)C(=O)O; βNA = c1ccc2cc(N*)ccc2c1; Cbz = O=C(OCc1ccccc1)*; CH2F = FC*
Potency is the fitted concentration of half-maximal effect.

The nature of this assay: Primary qHTS for inhibitors of nuclear receptor binding SET domain protein 2 (NSD2) in an RCH-ACV wild type WT cells (2C) (AID 1645877). Note: nearly all actives have a fitted effect of over 70% in size. Particulars: RCH-ACV (leukaemia line) NSD2 WT (2C) viability, CellTiter-Glo, 72 h; series mostly up to 44.9 µM. (In general: Quantitative high-throughput screening tests each substance at several concentrations.)
Regarding `C#CCCCn1cc(-c2cccc3c2N[C@@H](C)CC(=O)N3)cn1`, the Potency entry was “inactive”.

Turning to `OC[C@H]1O[C@@H](OCc2ccccc2)[C@H](O[C@@H]2OC[C@@H](O)[C@H](O)[C@H]2O)[C@@H](O)[C@@H]1O`, the Potency entry is “inactive”.

Consider `Cc1cn2cc(CC(=O)N3CCC4(CC3)CN(Cc3ccc(-n5nccn5)cc3Cl)C4)nc2s1`, for which the Potency result is “inactive”.

Turning to `C[C@]12CC/C(=N\OCC(=O)O)C=C1CC[C@@H]1[C@@H]2[C@@H](O)C[C@@]2(C)[C@H]1CC[C@]2(O)C(=O)CO`, the Potency was 9.16 µM (active).

In the case of `C/C(=C\CCC(C)C1CC(O)C2(C)C3CCC4C(C)(C)C(OC5OCC(O)C(O)C5O)CCC45CC35CC(O)C12C)C(=O)O` (centres undefined), the Potency result is “inactive”.

Consider `C=C1CCc2occ(C)c2[C@H]2[C@H]1[C@@]13O[C@@]1(C[C@@H](C)[C@H]3OC(C)=O)[C@H]1O[C@@]21C`, for which the Potency entry was “inactive”.

For `CC12CC(O)C(O)C=C1c1cc(O)cc(O)c1C(=O)O2` (centres undefined), the Potency result was “inactive”.

On to `CC(C)CC(NC(=O)OCc1ccccc1)C(=O)NC(CC(C)C)C(=O)NC(CCC(=O)O)C(=O)Nc1ccc2ccccc2c1` (stereo not drawn) (Cbz-Leu-Leu-Glu-βNA; configuration not given here), for which the Potency entry is “inactive”.

Turning to `C/C1=C\CC[C@]2(C)O[C@H]2C(=O)c2c(C)coc2C1`, the Potency result is “inactive”.

`O=C1C[C@@]2(C(=O)N1)C(=O)N(Cc1ccc(Br)cc1F)C(=O)c1cccn12`: the Potency result was “inactive”.

Take `COc1ccc(O[C@@H]2O[C@H](CO)[C@@H](O)[C@H](O)[C@H]2O)cc1OC`: the Potency result was “inactive”.

As to `C=C1C2CCC3CC2(CC(O)C2(O)C1CC(OC1OC(CO)C(O)C(O)C1O)C2(C)C)CC3(C)O` (centres undefined), the Potency entry is “inactive”.

Regarding `COc1cc(/C=C/C(=O)O[C@@H]2O[C@H](CO)[C@@H](O)[C@H](O)[C@H]2O)ccc1O`, the Potency entry is “inactive”.

Take `OC[C@H]1O[C@@H](OCCc2ccccc2)[C@H](O)[C@@H](O)[C@@H]1O`: the Potency entry is “inactive”.

Regarding `CC(C)C(NC(=O)c1ccc(O)cc1)C(=O)N1CCCC1C(=O)Nc1c(O)cccc1C(=O)O` (centres undefined), the Potency result was “inactive”.

As for `O=C(O[C@@H]1O[C@H](CO)[C@@H](O)[C@H](O)[C@H]1O)c1ccccc1`, the Potency entry is “inactive”.

In the case of `Cc1ncc([N+](=O)[O-])n1C[C@H](O)CN1CCOCC1`, the Potency result is “inactive”.

Consider `CC1(C)CC[C@]2(C(=O)O[C@@H]3O[C@H](CO[C@@H]4O[C@H](CO)[C@@H](O)[C@H](O)[C@H]4O)[C@@H](O)[C@H](O[C@@H]4O[C@H](CO)[C@@H](O)[C@H](O)[C@H]4O)[C@H]3O)CC[C@]3(C)C(=CCC4[C@@]5(C)CC[C@H](O[C@@H]6OC[C@@H](O)[C@H](O)[C@H]6O)[C@@](C)(C(=O)O)C5CC[C@]43C)[C@@H]2C1` (some centres undefined), for which the outcome is “inactive [at 9.23 µM]”.

As to `CC1(C)CCC2(C(=O)O)C(O)CC3(C)C(=CCC4C5(C)CCC(OC6OC(CO)C(O)C(O)C6OC6OC(CO)C(O)C(O)C6OC6OCC(O)(CO)C6O)C(C)(C)C5CCC43C)C2C1` (centres undefined), the activity change, negative = cell killing was 2.63% [at 9.23 µM] (inactive).

Regarding `O=C(/C=C/c1ccc(O)cc1)OCC1OC(O)C(OC2OC(CO)C(O)C(O)C2O)C(O)C1O` (centres undefined), the Potency entry is “inactive”.

Take `C[C@]1(OC(=O)/C=C\c2ccc(O)cc2)C[C@@H](O)[C@]2(O)C=CO[C@@H](O[C@@H]3O[C@H](CO)[C@@H](O)[C@H](O)[C@H]3O)C12` (some centres undefined): the Potency entry was “inactive”.

As for `COc1cc(C(O)C2COC(c3ccc(OC4OC(CO)C(O)C(O)C4O)c(OC)c3)C2CO)ccc1O` (centres undefined), the Potency entry was “inactive”.

Consider `COc1cc(C(C)=O)ccc1O[C@@H]1O[C@H](CO)[C@@H](O)[C@H](O)[C@H]1O`, for which the Potency result was “inactive”.

`CC(C)=CCC/C(C)=C/CO[C@@H]1O[C@H](CO[C@@H]2O[C@@H](CO)[C@H](O)[C@H]2O)[C@@H](O)[C@H](O)[C@H]1O`: the Potency entry was “inactive”.

As for `CC(O)C1CCC2C3CCC4CC(OC5OC(C(=O)O)C(O)C(O)C5O)CCC4(C)C3CCC12C` (centres undefined), the Potency entry was “inactive”.

`CCCCCOc1ccc(-c2cc(-c3ccc(C(=O)N[C@H]4C[C@@H](O)[C@@H](O)NC(=O)C5[C@@H](O)[C@@H](C)CN5C(=O)C([C@H](O)CC(N)=O)NC(=O)C([C@H](O)[C@@H](O)c5ccc(O)c(OS(=O)(=O)O)c5)NC(=O)C5C[C@@H](O)CN5C(=O)C([C@@H](C)O)NC4=O)cc3)no2)cc1` (stereo partly drawn) (X2-[Orn(4R-OH,5R-OH)][ξThr(3R)][ξPro(4R-OH)][ξhTyr(3S-OH,4S-OH,3'-OSO3H)][ξGln(3R-OH)][X3]; lactam 1-C): the Potency entry is “inactive”.

In the case of `CC(C)[C@@H](C(=O)O)N1Cc2c(cc(O)c3c2O[C@]2(C3)[C@H](C)CCC3C(C)(C)[C@H](O)[C@H](O)C[C@@]32C)C1=O` (some centres undefined), the Potency entry is “inactive”.

As for `CC1OC(O[C@@H]2[C@@H](O)[C@H](OC(=O)[C@]34CCC(C)(C)C[C@H]3C3=CCC5[C@@]6(C)CC[C@H](O[C@@H]7O[C@H](C(=O)O)[C@@H](O)[C@H](O[C@@H]8OC[C@@H](O)[C@H](O)[C@H]8O)[C@H]7O[C@@H]7O[C@H](CO)[C@H](O)[C@H](O)[C@H]7O)[C@@](C)(C=O)C6CC[C@@]5(C)[C@]3(C)C[C@H]4O)O[C@H](C)[C@@H]2OC2OC(C)C(OC3OCC(O)C(O)C3O)C(O)C2O)C(O)C(O)C1O` (some centres undefined), the activity change, negative = cell killing was -13.7% [at 9.23 µM] (inactive).

Take `C=C(C)[C@@]1(O)C[C@@]2(C)C(=CC1=O)CC[C@@H](O)[C@@H]2C`: the Potency result is “inactive”.

For `OC[C@@]1(O)CO[C@H](OC[C@H]2O[C@@H](OC(CCCCc3ccc(O)cc3)CCc3ccc(O)cc3)[C@H](O[C@H]3OC[C@](O)(CO)[C@H]3O)[C@@H](O)[C@@H]2O)[C@@H]1O` (some centres undefined), the Potency result is “inactive”.

Regarding `CC1(C)CC[C@]2(C(=O)O)CC[C@]3(C)C(=CCC4[C@@]5(C)CC[C@H](O[C@@H]6O[C@H](C(=O)O)[C@@H](O)[C@H](O)[C@H]6O)C(C)(C)C5CC[C@]43C)C2C1` (some centres undefined), the Potency entry was “inactive”.

With `COC(=O)CC[C@H](NC(=O)[C@H](CC(C)C)NC(=O)OCc1ccccc1)C(=O)N[C@@H](Cc1cnc[nH]1)C(=O)N[C@@H](CC(=O)OC)C(=O)CF` (Cbz-LE(OMe)HD(OMe)-CH2F), the activity change, negative = cell killing is -7.81% [at 9.23 µM] (inactive).

Consider `C[C@H]1[C@@H](O)[C@H](O)C2[C@]3(C)C([C@@H](O)[C@H]4OC(=O)[C@@H]1[C@@]24C)[C@](C)(O)C=C[C@H]3O[C@@H]1O[C@H](CO)[C@@H](O)[C@H](O)[C@H]1O` (some centres undefined), for which the Potency result is “inactive”.

As for `C[C@@H]1O[C@@H](O[C@H]2[C@H](O)[C@@H](O)[C@H](OC[C@H]3O[C@@H](OC(=O)[C@]45CCC(C)(C)C[C@H]4C4=CCC6[C@@]7(C)C[C@@H](O)[C@H](O)[C@@](C)(CO)C7[C@H](O)C[C@@]6(C)[C@]4(C)CC5)[C@H](O)[C@@H](O)[C@@H]3O)O[C@@H]2CO)[C@H](O)[C@H](O)[C@H]1O` (some centres undefined), the activity change, negative = cell killing was 0.947% [at 9.23 µM] (inactive).

Turning to `C[C@]12CCC[C@](C)(C(=O)O)C1CCC13CC(CO)C(CCC12)C3` (some centres undefined), the Potency result was “inactive”.

On to `CC(C)C1(O)C=C2C(=O)CC3C(C)(C(=O)O)CCCC3(C)C2CC1` (centres undefined), for which the Potency result is “inactive”.

With `CC(CC12CCCN1C(=O)C1CCCN1C2=O)OC(N)=O` (centres undefined), the Potency result is “inactive”.

As for `CC(/C=C/C=C(\C)C(=O)O[C@@H]1O[C@H](CO[C@@H]2O[C@H](CO)[C@@H](O)[C@H](O)[C@H]2O)[C@@H](O)[C@H](O)[C@H]1O)=C\C=C\C=C(C)\C=C\C=C(/C)C(=O)O[C@@H]1C[C@](O)(C(=O)O)C[C@@H](O)[C@H]1OC(=O)/C=C/c1ccc(O)c(O)c1`, the activity change, negative = cell killing is -16.8% [at 9.23 µM] (inactive).

For the compound `COC(=O)C1=C[C@@H](O)[C@@H](O)[C@H](O[C@@H]2O[C@H](CO)[C@@H](O)[C@H](O)[C@H]2OC(=O)/C=C/c2ccccc2)C1`, the Potency entry is “inactive”.
